The text below walks through data of PubChem BioAssay (NCATS).

Results filed as inconclusive are left out. Values without a mark were called inactive. Calls follow the shape of the full dose curve.
Potency is read from the fitted curve at half-maximal effect.

The nature of one assay: Cell Viability - HepG2 (AID 433).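 Also: cells exposed to compound for 40 hours; potency for ATP loss meaning cytotoxicity.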 Conditions: qHTS. The procedure, abridged:
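ATP luminescence (CellTiter-Glo) after 40 h compound exposure, 37 °C, HepG2, 1500 cells/well, complete medium. Normalized: DMSO = basal, 100 uM tamoxifen = 100% inhibition. AC50 via standard Hill equation.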
In the case of `Oc1cccc(Cl)c1Cl`, the Potency is more than 92 µM.
On the same count and under the same terms, then `CCC/C=N/O`, with more than 92 µM; and `Nc1cccc2ccccc12`, with more than 92 µM.
For the compound `Cc1cnc[nH]1`, the Potency was more than 92 µM.
Take `CN(C)N=O`: the Potency was more than 92 µM.
For the compound `COc1c(C(C)(C)C)cc([N+](=O)[O-])c(C)c1[N+](=O)[O-]`, the Potency was more than 92 µM.
For `C=C(Cl)CCl`, the Potency is more than 92 µM.
With `ClCCOCOCCCl`, the Potency was more than 92 µM.
With `CC12CC1(C)C(=O)N(c1cc(Cl)cc(Cl)c1)C2=O` (configuration not stated), the Potency was more than 92 µM.
As to `CC(C)(Cl)[N+](=O)[O-]`, the Potency is more than 92 µM.
`Cl/C=C/Cl`: the Potency was more than 92 µM.
Still for that read-out and setting: then `CCCCOCC1CO1` (configuration not stated), with more than 92 µM; and `O=C(O)c1cccc(Cl)c1`, with more than 92 µM; and `C1CC2OC2CC1C1CO1` (configuration not stated), with more than 92 µM.
In the case of `Brc1cccc(-c2ccccc2)c1`, the Potency is more than 92 µM.
With `Oc1c(Cl)cccc1Cl`, the Potency was more than 92 µM.
Regarding `ClCCOCCCl`, the Potency was more than 92 µM.
Take `CCNCC`: the Potency is more than 92 µM.
In the case of `CC(C)C#N`, the Potency was more than 92 µM.
With `Cl/C=C\Cl`, the Potency is more than 92 µM.
With `c1ccc2c(c1)CCNC2`, the Potency was more than 92 µM.
Same read-out and setting: then `CCBr`, with more than 92 µM; and `O=[N+]([O-])c1ccc(Cl)c(Cl)c1Cl`, with more than 92 µM; and `N#CCCC#N`, with more than 92 µM.
Turning to `Cc1ccccc1[N+](=O)[O-]`, the Potency was more than 92 µM.
Consider `OCCBr`, for which the Potency is more than 92 µM.
For `C=CC(=O)OCCN(C)C`, the Potency is more than 92 µM.
As for `CC(C)(C)C(O)(CCc1ccc(Cl)cc1)Cn1cncn1` (configuration not stated), the Potency is more than 92 µM.
On to `N#CCCCCC#N`, for which the Potency is more than 92 µM.
For the compound `CN=C=O`, the Potency is more than 92 µM.
Turning to `c1ccc(C2CO2)cc1` (configuration not stated), the Potency is more than 92 µM.
Take `CCCCCC[N+](=O)[O-]`: the Potency is more than 92 µM.
As for `OCC(Cl)CCl` (configuration not stated), the Potency is more than 92 µM.
In the case of `COc1ccc(C=O)cc1`, the Potency is more than 92 µM.
Turning to `Nc1ccc(Cl)c(Cl)c1`, the Potency is more than 92 µM.
Regarding `CC(=O)[O-].CC(=O)[O-].CC(=O)[O-].[Cr+3]`, the Potency is more than 92 µM.
With `CC(=O)CCC(C)=O`, the Potency is more than 92 µM.
As for `C=CC(=O)OCC(CC)CCCC` (configuration not stated), the Potency is more than 92 µM.
For `CC(C#N)CCC#N` (configuration not stated), the Potency is more than 92 µM.

The nature of the next assay: Cell Viability - MRC5 (AID 434).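 Also: cells exposed to compound for 40 hours at 37 °C; potency reflects cytotoxicity seen as loss of intracellular ATP.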 Conditions: MRC5 lung fibroblast viability, qHTS. The essentials:
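MRC5 normal human lung fibroblasts (1500/well) were treated with compounds for 40 hr at 37 °C in complete medium, and viable cells were measured as intracellular ATP by CellTiter-Glo luminescence. AC50 came from Hill fits, normalized to DMSO and 100 uM tamoxifen.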
In general terms: qHTS replaces the single test concentration by a dilution series.
In the case of `Oc1cccc(Cl)c1Cl`, the Potency was more than 92 µM.
`CCC/C=N/O`: the Potency is more than 92 µM.
With `Nc1cccc2ccccc12`, the Potency is more than 92 µM.
Turning to `Cc1cnc[nH]1`, the Potency is more than 92 µM.
As for `CN(C)N=O`, the Potency is more than 92 µM.
For `COc1c(C(C)(C)C)cc([N+](=O)[O-])c(C)c1[N+](=O)[O-]`, the Potency is more than 92 µM.
As for `C=C(Cl)CCl`, the Potency is more than 92 µM.
`ClCCOCOCCCl`: the Potency was more than 92 µM.
As for `CC12CC1(C)C(=O)N(c1cc(Cl)cc(Cl)c1)C2=O` (configuration not stated), the Potency was more than 92 µM.
In the case of `CC(C)(Cl)[N+](=O)[O-]`, the Potency was more than 92 µM.
On to `Cl/C=C/Cl`, for which the Potency was more than 92 µM.
With `CCCCOCC1CO1` (configuration not stated), the Potency is more than 92 µM.
As to `O=C(O)c1cccc(Cl)c1`, the Potency is more than 92 µM.
Same read-out and setting: under `C1CC2OC2CC1C1CO1` (configuration not stated) stands more than 92 µM; under `Brc1cccc(-c2ccccc2)c1`, more than 92 µM.
The same measure, in the same setting: under `Oc1c(Cl)cccc1Cl` stands more than 92 µM; under `ClCCOCCCl`, more than 92 µM; under `CCNCC`, more than 92 µM.
Regarding `CC(C)C#N`, the Potency is more than 92 µM.
Turning to `Cl/C=C\Cl`, the Potency was more than 92 µM.
For the compound `c1ccc2c(c1)CCNC2`, the Potency was more than 92 µM.
Consider `CCBr`, for which the Potency is more than 92 µM.
Turning to `O=[N+]([O-])c1ccc(Cl)c(Cl)c1Cl`, the Potency was more than 92 µM.
`N#CCCC#N`: the Potency is more than 92 µM.
For the compound `Cc1ccccc1[N+](=O)[O-]`, the Potency was more than 92 µM.
Regarding `OCCBr`, the Potency was more than 92 µM.
Take `C=CC(=O)OCCN(C)C`: the Potency is more than 92 µM.
As for `CC(C)(C)C(O)(CCc1ccc(Cl)cc1)Cn1cncn1` (configuration not stated), the Potency was more than 92 µM.
Regarding `N#CCCCCC#N`, the Potency was more than 92 µM.
For the compound `CN=C=O`, the Potency was more than 92 µM.
Turning to `c1ccc(C2CO2)cc1` (configuration not stated), the Potency is more than 92 µM.
With `CCCCCC[N+](=O)[O-]`, the Potency was more than 92 µM.
With `OCC(Cl)CCl` (configuration not stated), the Potency is more than 92 µM.
The same measure, in the same setting: under `COc1ccc(C=O)cc1` stands more than 92 µM; under `Nc1ccc(Cl)c(Cl)c1`, more than 92 µM; under `CC(=O)[O-].CC(=O)[O-].CC(=O)[O-].[Cr+3]`, more than 92 µM.
With `CC(=O)CCC(C)=O`, the Potency is more than 92 µM.
As for `C=CC(=O)OCC(CC)CCCC` (configuration not stated), the Potency is more than 92 µM.
Turning to `CC(C#N)CCC#N` (configuration not stated), the Potency is more than 92 µM.

A further assay can be described thus: Cell Viability - SK-N-SH (AID 435). Conditions: SK-N-SH neuroblastoma cell viability qHTS. The essentials:
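CellTiter-Glo ATP luminescence, 20 min RT read; cells pre-plated 5 hr, compound 40 hr at 37 °C, 1500 cells/well, complete medium. Normalized DMSO = 0, 100 uM tamoxifen = 100% inhibition; Hill-fit AC50.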
Consider `Oc1cccc(Cl)c1Cl`, for which the Potency is more than 92 µM.
The same measure, in the same setting: under `CCC/C=N/O` stands more than 92 µM; under `Nc1cccc2ccccc12`, more than 92 µM.
For the compound `Cc1cnc[nH]1`, the Potency was more than 92 µM.
Consider `CN(C)N=O`, for which the Potency is more than 92 µM.
For the compound `COc1c(C(C)(C)C)cc([N+](=O)[O-])c(C)c1[N+](=O)[O-]`, the Potency was more than 92 µM.
Regarding `C=C(Cl)CCl`, the Potency was more than 92 µM.
For `ClCCOCOCCCl`, the Potency is more than 92 µM.
Same read-out and setting: then `CC12CC1(C)C(=O)N(c1cc(Cl)cc(Cl)c1)C2=O` (configuration not stated), with more than 92 µM; and `CC(C)(Cl)[N+](=O)[O-]`, with more than 92 µM.
Consider `Cl/C=C/Cl`, for which the Potency was more than 92 µM.
Consider `CCCCOCC1CO1` (configuration not stated), for which the Potency was more than 92 µM.
Consider `O=C(O)c1cccc(Cl)c1`, for which the Potency is more than 92 µM.
As to `C1CC2OC2CC1C1CO1` (configuration not stated), the Potency is more than 92 µM.
As for `Brc1cccc(-c2ccccc2)c1`, the Potency is more than 92 µM.
The same measure, in the same setting: under `Oc1c(Cl)cccc1Cl` stands more than 92 µM; under `ClCCOCCCl`, more than 92 µM.
As to `CCNCC`, the Potency is more than 92 µM.
For `CC(C)C#N`, the Potency is more than 92 µM.
Same read-out and setting: under `Cl/C=C\Cl` stands more than 92 µM.
Regarding `c1ccc2c(c1)CCNC2`, the Potency was more than 92 µM.
In the case of `CCBr`, the Potency was more than 92 µM.
Turning to `O=[N+]([O-])c1ccc(Cl)c(Cl)c1Cl`, the Potency was more than 92 µM.
Same read-out and setting: then `N#CCCC#N`, with more than 92 µM; and `Cc1ccccc1[N+](=O)[O-]`, with more than 92 µM.
As for `OCCBr`, the Potency is more than 92 µM.
Still for that read-out and setting: under `C=CC(=O)OCCN(C)C` stands more than 92 µM; under `CC(C)(C)C(O)(CCc1ccc(Cl)cc1)Cn1cncn1` (configuration not stated), more than 92 µM; under `N#CCCCCC#N`, more than 92 µM.
As for `CN=C=O`, the Potency was more than 92 µM.
As to `c1ccc(C2CO2)cc1` (configuration not stated), the Potency was more than 92 µM.
Consider `CCCCCC[N+](=O)[O-]`, for which the Potency is more than 92 µM.
The same measure, in the same setting: then `OCC(Cl)CCl` (configuration not stated), with more than 92 µM; and `COc1ccc(C=O)cc1`, with more than 92 µM.
Take `Nc1ccc(Cl)c(Cl)c1`: the Potency is more than 92 µM.
As to `CC(=O)[O-].CC(=O)[O-].CC(=O)[O-].[Cr+3]`, the Potency is more than 92 µM.
Still for that read-out and setting: under `CC(=O)CCC(C)=O` stands more than 92 µM; under `C=CC(=O)OCC(CC)CCCC` (configuration not stated), more than 92 µM.
Regarding `CC(C#N)CCC#N` (configuration not stated), the Potency is more than 92 µM.
